Spn DPM-DC inh: blocks S. pneumoniae diphosphomevalonate decarboxylase; purified DPM-DC, PK/LDH coupled NADH fluorescence; calls only at 10 µM; 65,000 compounds, 0.49% hits; AID 556;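 active means the 320 compounds with the highest percent inhibition in the single-dose primary screen, excluding strongly autofluorescent ones, cut at about 32% in these data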;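 further: kinetic rate of NADH fluorescence loss reporting ADP formed by the decarboxylase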
Abs 340nm: compound absorbs light at 340 nm; compound absorbance at 340 nm, fold over control; fold change at 10 µM; 65,000 tested, under 10 active;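 active means at 10 µM dose, initial 340 nm absorbance at least 2 fold that of control wells; inactive means change under 2 fold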;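 further: initial absorbance extrapolated from kinetic A340 decline of NADH oxidation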
NADH coupling: inhibition of NAD/NADH coupling enzymes, library profiling. AID 774. 65,000 compounds, 0.02% hits. coupled PK/LDH NADH assays, four targets. IC50, µM (highest dose often 10 µM), for inactives: at the highest dose inhibition;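 active means single-dose screening hits from any of four coupled enzyme assays that gave an IC50 when retested across doses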;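 further: the DPM-DC format reads NADH fluorescence rather than 340 nm absorbance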
Spn PMK inh: S. pneumoniae PMK inhibition; purified PMK, PK/LDH-coupled NADH absorbance 340 nm; inhibition, % at 10 µM; 65,000 compounds, 0.49% hits; AID 539;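 active means top-ranked compounds by inhibition in the single 10 µM screen, taking a fixed number of the strongest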;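 further: 0% = full reaction with DMSO carrier and 100% = background rate without enzyme reaction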
MK inhibit: S. pneumoniae mevalonate kinase inhibition; purified MK, PK/LDH-coupled NADH absorbance 340 nm; 65,000 compounds, 0.48% hits; inhibition, % at 10 µM;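 active means ranked among the strongest by inhibition in the single 10 µM screen, a fixed top-ranked set picked for dose follow-up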
Fluor 339 460: intrinsic fluorescence of library compounds, ex339/em460 – biochemical, MLSMR library, data from DPM-DC assay, artefact control, profiling panel; compound autofluorescence, ex339/em460 nm, NADH buffer; stronger effect = higher value; 1 = no-compound wells, NADH background; fluorescence fold increase at 10 µM; 65,000 compounds, 5.5% hits; AID 709;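 active means at 10 µM, mean starting fluorescence two-fold or more over control wells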;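 further: signal is the first read of a kinetic run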
Active calls of the source: *. An excerpt weighted towards active compounds, which were near 6.3% of everything screened.

CCOC(=O)N1CCN(S(=O)(=O)c2cc(Br)cc3c2N(C(=O)CC)CC3)CC1 was read as Spn DPM-DC inh inactive, Abs 340nm 0.99, NADH coupling 7%, Spn PMK inh 0, MK inhibit 11 and Fluor 339 460 1.1.
`c1cnc(-c2nnc3n2CCCCC3)cn1` gave Spn DPM-DC inh inactive, Abs 340nm 1, NADH coupling 5%, Spn PMK inh 14, MK inhibit 0 and Fluor 339 460 0.98.
For Cc1c2cccn2cc[n+]1C the results were Abs 340nm 0.99, NADH coupling 3%, Spn PMK inh 0, MK inhibit 6 and Fluor 339 460 3.8*.
Screening CCOCCCn1c(C)nc2c(c1=O)c1nc3ccccc3nc1n2CCC1=CCCCC1 returned Spn DPM-DC inh inactive, Abs 340nm 1.1, NADH coupling 11%, Spn PMK inh 10, MK inhibit 6 and Fluor 339 460 3*.
Screening CN1CCN(C(=O)CSc2nc(-c3cccs3)ccc2C#N)CC1 returned Abs 340nm 1.1, NADH coupling 7%, Spn PMK inh 0, MK inhibit 13 and Fluor 339 460 2.3*.
CCC(c1nnnn1Cc1ccc(F)cc1)N(CCCO)Cc1cc2cc3c(cc2[nH]c1=O)OCO3 (stereo not given) was read as Spn DPM-DC inh inactive, Abs 340nm 1.1, NADH coupling 5%, Spn PMK inh 8, MK inhibit 1 and Fluor 339 460 2.2*.
CCN1CCCC1Cn1cnc2c([nH]c3cccc(Cl)c32)c1=O (stereo not given) was read as Spn DPM-DC inh inactive, Abs 340nm 1, NADH coupling 6%, Spn PMK inh 4, MK inhibit 9 and Fluor 339 460 2.2*.
`Cc1ccc(-c2csc3nc(C)n(-n4cccc4)c(=O)c23)o1` gave Spn DPM-DC inh inactive, Abs 340nm 1.1, NADH coupling 9%, Spn PMK inh 14, MK inhibit 5 and Fluor 339 460 1.2.
O=C(Nc1ccccc1C(=O)NCC1CCCO1)c1ccco1 (stereo not given) was read as Spn DPM-DC inh inactive, Abs 340nm 1, NADH coupling 2%, Spn PMK inh 5, MK inhibit 7 and Fluor 339 460 1.
Screening COc1ccc(C)cc1NC(=O)c1cc2c(C)nc3ccccc3c2o1 returned Abs 340nm 1.1, NADH coupling 7%, Spn PMK inh 6, MK inhibit 8 and Fluor 339 460 5*.
`O=C(c1ccccc1)c1nnc(-c2ccccc2F)o1` gave Spn DPM-DC inh inactive, Abs 340nm 1, NADH coupling 3%, Spn PMK inh 0, MK inhibit 5 and Fluor 339 460 1.1.
For CC(C)CNC(=O)c1cc(-c2ccco2)on1 the results were Spn DPM-DC inh inactive, Abs 340nm 1, NADH coupling 3%, Spn PMK inh 4, MK inhibit 6 and Fluor 339 460 1.1.
Screening COC(=O)CSc1nc(C2CC2)cc(C(F)(F)F)c1C#N returned Spn DPM-DC inh inactive, Abs 340nm 0.99, NADH coupling 7%, Spn PMK inh 16, MK inhibit 0 and Fluor 339 460 1.1.
CCC(C)N1C(=O)c2ccccc2C1C(=O)NC1CCCCCC1 (stereo not given) was read as Spn DPM-DC inh inactive, Abs 340nm 1, NADH coupling 7%, Spn PMK inh 15, MK inhibit 5 and Fluor 339 460 1.1.
Screening Cc1cc(C)c2cc(CN(CCO)C(=O)Nc3ccc(F)cc3)c(=O)[nH]c2c1 returned Spn DPM-DC inh inactive, Abs 340nm 1, NADH coupling 5%, Spn PMK inh 6, MK inhibit 8 and Fluor 339 460 1.2.
O=C(Nc1ccc2nn(-c3ccccc3)nc2c1)c1cccnc1 was read as Spn DPM-DC inh inactive, Abs 340nm 1.1, NADH coupling 4%, Spn PMK inh 1, MK inhibit 12 and Fluor 339 460 1.3.
CC1CCN(CCCn2c(=S)[nH]c3ccc(N4CCOCC4)cc3c2=O)CC1 was read as Spn DPM-DC inh inactive, Abs 340nm 1.1, NADH coupling 13%, Spn PMK inh 14, MK inhibit 0 and Fluor 339 460 3.2*.
c1ccc(CCn2nnnc2C(c2cccs2)N2CCOCC2)cc1 (stereo not given) was read as Spn DPM-DC inh inactive, Abs 340nm 1, NADH coupling 3%, Spn PMK inh 25*, MK inhibit 0 and Fluor 339 460 1.1.
CCn1nnnc1SCC(=O)N1c2ccccc2CCc2ccccc21 was read as Spn DPM-DC inh inactive, Abs 340nm 0.99, NADH coupling 3%, Spn PMK inh 6, MK inhibit 8 and Fluor 339 460 1.
`Cc1cnc(-c2nnc(N(C)C(=O)C3CCOC3)s2)cn1` (stereo not given) gave Spn DPM-DC inh inactive, Abs 340nm 1.1, NADH coupling 8%, Spn PMK inh 5, MK inhibit 7 and Fluor 339 460 2*.
Screening CCOC(=O)c1[nH]c2ccc(OCC)cc2c1NC(=O)CN1CCC2(CC1)OCCO2 returned Abs 340nm 1.1, NADH coupling 7%, Spn PMK inh 10, MK inhibit 3 and Fluor 339 460 3.9*.
COc1ccccc1-c1coc2c(CN3CCN(CCO)CC3)c(O)ccc2c1=O was read as Abs 340nm 1, NADH coupling 1%, Spn PMK inh 0, MK inhibit 4 and Fluor 339 460 3*.
CCOC(=O)c1sc2nc3c(cc2c1N)COC(C)(C)C3 was read as Spn DPM-DC inh inactive, Abs 340nm 1, NADH coupling 5%, Spn PMK inh 2, MK inhibit 8 and Fluor 339 460 1.5.
`CCOC(=O)c1oc2cc(O)ccc2c(=O)c1-c1ccccc1OC` gave Spn DPM-DC inh inactive, Abs 340nm 1.1, NADH coupling 9%, Spn PMK inh 20, MK inhibit 4 and Fluor 339 460 1.
For COc1ccc(OC)c2c1CC(C)(C)NC2=O the results were Abs 340nm 1.1, NADH coupling 2%, Spn PMK inh 0, MK inhibit 3 and Fluor 339 460 2.1*.
Cc1ccc2[nH]c3c(N4CCOCC4)ncnc3c2c1 was read as Abs 340nm 1, NADH coupling 2%, Spn PMK inh 0, MK inhibit 2 and Fluor 339 460 2.5*.
O=C(NCc1ccccc1Cl)c1cnn2cccnc12 was read as Spn DPM-DC inh inactive, Abs 340nm 1.1, NADH coupling 10%, Spn PMK inh 9, MK inhibit 8 and Fluor 339 460 2.2*.
CC(C)(C)c1cc(C(=O)N2CCc3ccccc32)ccn1 was read as Spn DPM-DC inh inactive, Abs 340nm 1.1, NADH coupling 5%, Spn PMK inh 9, MK inhibit 5 and Fluor 339 460 1.1.
For COc1cc(OC)cc(C(=O)Nc2ccc(-c3nc4ccccc4o3)cc2)c1 the results were Abs 340nm 1.1, NADH coupling 1%, Spn PMK inh 0, MK inhibit 2 and Fluor 339 460 2.2*.

Compound activity deposited in PubChem by SRMLSC.
